Source: PubChem BioAssay
PNC inhibitor = perinucleolar compartment assembly inhibition; PC3M PTB-GFP, PNC prevalence imaging, 16 h; hits give low values; actives 3.1% (n = 140,000); activity change (PNC), negative = inhibition, % at 10 µM;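 active means readout at or below -70, meaning at least 70% loss of cells showing the perinucleolar compartment, a nuclear body marking cancer cells; inconclusive means readout between -30 and a set limit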
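PC3M cells stably expressing PTB-GFP, 750–1000 cells/well, treated 16 h at 37 °C with compound (23 nl of library stock), in duplicate. After paraformaldehyde fixation and Hoechst stain, imaged at 20x; PNC prevalence scored by image analysis.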
ALDH1A1 block = inhibitors of human aldehyde dehydrogenase 1A1; actives 7.3% (n = 220,000); Potency, µM (top dose mostly 75.3 µM), actives largely listed as inhibitors; P00352; Purified ALDH1A1, NADH fluorescence, propionaldehyde substrate; AID 1030; active means well fitted inhibition curve with a large enough effect, not every such curve was filed as active; inconclusive means small, poorly fitted or top-dose-only effect, or another doubt; inactive means no such curve, though single readings can be large or run the other way
HTT aggregate = inhibitors of mutant huntingtin aggregate formation in PC12 cells; actives 1.1% (n = 220,000); AID 1688; PC12 HttQ103-GFP aggregates, Acumen cytometry, 40 h; Potency, µM (doses to about 46.1 µM), usual class: inhibitors; further: nearly all actives have a fitted effect of over 60% in size
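Quantitative HTS on tebufenozide-induced (100 nM) PC12 cells stably expressing polyQ103 Huntingtin exon 1–GFP. Reduction of bright GFP aggregates, detected by laser scanning cytometry after lysis, identified actives across the titration.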
HTT cytoprotect = cytoprotection in Huntington HTT-Q103 PC12 cell model. Potency, µM (titrated, usually from 56.4 µM), most hits filed as activators. actives 0.14% (n = 230,000). AID 1471. PC12 HTT-Q103 induced, cytoprotection, ATP luminescence, 40 h; further: nearly all actives have a fitted effect of over 45% in size
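Compounds were screened for protection of PC12 cells against cell death after tebufenozide induction (100 nM final) of mutant Huntingtin exon 1 (Q103) fused to GFP.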
CBFb RUNX1 block = inhibitors of human CBF-beta and RUNX1 interaction; Q01196+Q13951; AlphaScreen CBFb-His/RUNX1-biotin binding, biochemical; Potency, µM (doses to about 59.8 µM), actives largely listed as inhibitors; 230,000 tested, under 10 active
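AlphaScreen proximity signal reports loss of binding between His-tagged CBF-beta and biotin-labelled RUNX1, each at 30 nM. Proteins are pre-associated for 20 minutes, compounds added for 15 minutes, then beads for 90 minutes, all at ambient temperature.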
HPGD inh = blocks human HPGD enzyme activity; P15428; purified HPGD, NADH fluorescence kinetic, PGE2 substrate; Potency, µM, hits mostly inhibitors; actives 4.3% (n = 150,000); AID 894; active means well fitted inhibition curve with a large enough effect, not every such curve was filed as active; inconclusive means small, poorly fitted or top-dose-only effect, or another doubt; inactive means no such curve, though single readings can be large or run the other way
Target sequence (P15428 whole entry, looked up): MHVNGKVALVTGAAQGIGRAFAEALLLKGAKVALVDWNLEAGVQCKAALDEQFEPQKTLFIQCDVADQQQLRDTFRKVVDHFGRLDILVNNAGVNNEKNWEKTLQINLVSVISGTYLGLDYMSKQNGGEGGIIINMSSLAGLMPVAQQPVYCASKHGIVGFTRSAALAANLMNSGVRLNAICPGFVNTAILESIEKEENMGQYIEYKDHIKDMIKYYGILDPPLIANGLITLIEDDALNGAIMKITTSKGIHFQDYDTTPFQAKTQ
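NADH formation kinetics: reaction with 30 uM PGE2 and 1 mM NAD+ (final), 20 nM enzyme, Tris-HCl pH 8 with Tween 20, after 15 min compound preincubation at room temperature. Fluorescence change, last versus first of five reads.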
Numbers stand for hits; – = inactive; ? = inconclusive; · = no result shown; [ ] = remark or other dose. In the library only some 11% were active in any assay of this set; here they are far more common. Unless noted, the call rests on the fitted dose curve; in most records, active means well fitted curve in the direction sought with a large enough effect; inconclusive means small, poorly fitted or top-dose-only effect, or another doubt; inactive means no such curve, though single readings can be large; an effect the other way counts as inactive or inconclusive.

SMILES	PNC inhibitor	ALDH1A1 block	HTT aggregate	HTT cytoprotect	CBFb RUNX1 block	HPGD inh
COc1ccc(N=NC2=C(O)CC(C)(C)CC2=O)cc1	–	0.89µM	–	–	–	32µM
O=c1c2c(nc3nc(NCc4ccc(Cl)cc4)[nH]n13)CCC2	·	–	–	–	–	·
CCOC(=O)c1ccc(CNC(=O)C2CCCCC2C(=O)OCC(F)(F)F)o1 (configuration not stated)	–	?	–	–	–	–
COc1cc(OC)c(C(=O)OC(C)C(=O)Nc2cccc(C(F)(F)F)c2)cc1OC (configuration not stated)	–	–	–	–[10 µM]	–	–
CCOC(=O)CSc1nnc(CSc2nc3sc4c(c3c(=O)[nH]2)CCCC4)n1-c1ccccc1	–	–	–	–	–	14.1µM
O=C1CC(=O)N(CCc2ccccc2)C(=O)N1CCc1ccccc1	?	–	0.4µM	–[0.074 µM]	–	–
Cc1ccccc1-c1cncnc1Nc1ccccc1	·	–	·	–	·	·
c1coc(-c2nnc3sc(C4CCCCC4)nn23)c1	–	13µM	–	–	–	25µM
CN(c1ccccc1)c1ccc(/C=C(\CCC(=O)O)c2nc3ccccc3s2)cc1[N+](=O)[O-]	–	13µM	–	–[10 µM]	?	25µM
C[N+]1(CCCCSc2ccc(O)cc2)CCCCC1	–	–	–	–[10 µM]	–	–
CC(C)(C)NS(=O)(=O)c1ccc(CCC(=O)NCc2ccc3c(c2)OCO3)cc1	–	–	–	–[10 µM]	–	–
COc1ccc(NC2CC(=O)N(CCc3ccccc3)C2=O)cc1 (configuration not stated)	–	–	–	–[10 µM]	–	–
CS(=O)(=O)N1CCN(C(=O)c2cc(-c3cccnc3)nc3ccc(Cl)cc23)CC1	·	–	–	–	–	·
Clc1ccc(-n2nnnc2-c2cnc3ccc(Cl)cc3c2-c2ccccc2)cc1	·	·	–[9.22 µM]	–[10 µM]	–	·
CC(=O)c1c(C)[nH]c(C(=O)CN2C(=O)NC(C)(CCC(C)C)C2=O)c1C (configuration not stated)	·	–	–	–	–	·
CCCCCCCC/C=C\CCCCCCCC(=O)OC[C@@H](O)COP(=O)(O)O	·	–	·	–	–	–
CSc1nc(N(C)NC(=O)c2ccc(Cl)cc2)c2ccccc2n1	-97.1	–	–	–[10 µM]	–	–
Cc1nc([N+](=O)[O-])c(Sc2nc3ccccc3n2C)n1Cc1ccccc1	–	–	10µM	–[10 µM]	–	–
Fc1ccc(CSc2nnc(-c3cccs3)o2)cc1	?	–	–[9.22 µM]	–	–	16µM
COc1cccc(-c2cc(NCc3cccs3)ncn2)c1	·	?	·	–	·	?
CCCCC[C@H](O)C/C=C1/C(=O)C=C[C@@H]1C/C=C\CCCC(=O)O	·	–	·	11.2µM	–	?
O=[N+]([O-])c1ccc2c(N=Nc3ccc4ccccc4c3O)c(O)cc(S(=O)(=O)O)c2c1	·	–[13.5 µM]	·	–[10 µM]	·	2.8µM
COc1ccc(C(=O)Nc2ccc(S(=O)(=O)N3CCCCC3C)cc2)c(OC)c1OC (configuration not stated)	?	17.8µM	?	–	–	?
O=C(c1ccc(N2CCOCC2)cc1)c1cccs1	?	?	–	–[10 µM]	–	13µM
O=C(NC(=S)Nc1ccccc1Cl)c1csnn1	–	4.47µM	–	–	–	?
SMILES	PNC inhibitor	ALDH1A1 block	HTT aggregate	HTT cytoprotect	CBFb RUNX1 block	HPGD inh
CCN1CN(Cc2ccco2)CNC1=S	-82	–	–	·	–	–
CCC(=O)NCc1cc(-c2nn(C)c(=O)c3ccccc23)ccc1C	–	–	–	–	–	–
CC1(C)C(=O)C2C[C@]3(O)C4=CC(=O)OC(c5ccoc5)[C@]4(C)CCC3[C@](C)(C2=O)C1CC(=O)O (some centres not stated)	·	–	·	–	–	–
NS(=O)(=O)c1ccc(NC(=O)c2ccc(CNS(=O)(=O)c3cc(C(F)(F)F)ccc3Cl)cc2)cc1	·	–	–[9.22 µM]	–[10 µM]	–	·
CCCn1c(SCC(=O)N2N=C3/C(=C/c4ccc(OC)cc4)CCCC3C2c2ccc(OC)cc2)n[nH]c1=O (configuration not stated)	–	?	?	–[10 µM]	–	?
CC(=O)Nc1ccc(-c2csc(NC(C)c3ccccc3)n2)cc1 (configuration not stated)	·	18µM	–	–	–	·
CC(=O)Nc1ccc(-c2csc(NCc3ccccc3)n2)cc1	·	?	–[9.22 µM]	–[10 µM]	–	·
C/C=C1\C(=O)CC2C3CCC4=CC(=O)CC[C@]4(C)C3CC[C@]12C (some centres not stated)	·	–	·	?	–	–
COc1ccc(-n2nnnc2S(=O)(=O)CC(=O)N2CCCCC2)cc1	–	6.31µM	?	–	–	14.1µM
CCN(c1ccc(NC(=O)COC(=O)CCc2cc(OC)c(OC)c(OC)c2)cc1)C(C)C	·	18µM	–	–	–	·
O=C(c1ccc(CNS(=O)(=O)c2cccc(Cl)c2)cc1)N1CCCC1	·	–	–	–	–	·
O=C(Nc1nnc(SCc2ccc(F)cc2)s1)c1ccc2c(c1)C(=O)N(c1ccccc1Cl)C2=O	·	1.3µM	–	–[10 µM]	–	·
Cc1ccc(NC(=O)CN(C)C(=O)Cn2cc(C(F)(F)F)ccc2=O)cc1	-80.1	–	–	–[10 µM]	–	·
CC(=O)Oc1ccc2c(c1OC(C)=O)OCC1(O)Cc3c(cc(OC(C)=O)c(OC(C)=O)c3OC(C)=O)C21 (configuration not stated)	·	–	·	·	·	–
CCOC(=O)N1CCC(N2C(=O)c3ccc(C(=O)O)cc3C2=O)CC1	–	–	–[9.22 µM]	–	–	–
COc1cc(NC(=S)N2CCC(C(O)(c3ccccc3)c3ccccc3)CC2)cc(OC)c1	–	–	–	·	–	–
O=C(CSc1nc2ccccc2[nH]1)c1ccc2c(c1)OCO2	?	28.2µM	–	–[0.074 µM]	–	–
